Reference: PMC12136788
Numbering of substitutions follows the chain as printed. The full ranking holds about 5,800 sequences; the median of “enrichment r” is about 0.68, and the highest 2% start at about 11. The list comes from a sample in which the highest values are over-represented; it also holds similar and randomly drawn sequences.

T1: UNK ZnF1-6 (called full-length) (human, UniProt Q9C0B0 30-357)
T1 sequence: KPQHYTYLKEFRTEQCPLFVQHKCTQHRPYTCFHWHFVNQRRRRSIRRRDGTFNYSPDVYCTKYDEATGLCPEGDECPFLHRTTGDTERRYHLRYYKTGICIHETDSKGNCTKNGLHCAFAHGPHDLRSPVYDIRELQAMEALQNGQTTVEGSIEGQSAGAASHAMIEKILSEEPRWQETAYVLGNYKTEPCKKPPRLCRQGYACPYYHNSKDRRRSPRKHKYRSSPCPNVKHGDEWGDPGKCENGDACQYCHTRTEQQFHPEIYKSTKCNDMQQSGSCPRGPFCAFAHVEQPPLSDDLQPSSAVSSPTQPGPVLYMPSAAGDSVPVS

B1: chr1:85021069:85021276:-|CDS|ENSG00000055732|control|control|control (ssRNA)
RNA: GGGAGUUCUACAGUCCGACGAUCGAUAUGUUUGCCACGUUUGCAAAAAUGCAGCAAAAAAGUUACUUAGUCUGGCUGUUUAGUAGAAUUUACCUCUACUCAUUCAUCAGCCUCUUUAUAUAUAUGAUUUUAAGUCUUUUCAUUCAACAGAGGAUUGAGCAUCA
B2: chr1:42176760:42176861:-|3pUTR|ENSG00000198815|msi1|FALSE|bound_elsewhere (ssRNA)
RNA: GGGAGUUCUACAGUCCGACGAUCGUCGCUCAGAUGUCCUUUGAAGUGGGAGGGAAUCAAUCCGGGGAUAAUUUCAAAUGGAAUAGAGUAUUUUGAUAUUGUUCAUUCAGAGGGUGAUGUGUACAUAUCUAUAUUGUAUAUAUGCAACAGAGGAUUGAGCAUCA
B3: chr8:108778973:108784180:-|three_prime_utr|ENSG00000164841|control|control|control (ssRNA)
RNA: GGGAGUUCUACAGUCCGACGAUCAAGUUUAUUUCACAAACCAACAGCCAGUAAGUGUUUUUGUUCUCUAUGUGUCUUCUAUUUAGAAGAAAAGCCAUGUAAGAUGUAUAAGAAACCACAACCAGCCACACCUAUCCUUCUGAACAACAGAGGAUUGAGCAUCA
B4: ENSG00000072803:stop:overlap|stop_codon|ENSG00000072803|stop_codon|NA|stop_codon (ssRNA)
RNA: GGGAGUUCUACAGUCCGACGAUCCUGGAUACAGUAAACGGAAAGAAUCUUGGAAGAUGCUUGACUGCUGUCUUUUCUCAGACUAGUCUGAAAGGGAAAACCCCCAUUCAUUCUGGAUUGGUGGAUCUGAAGUACAAAAUAUUUCAACAGAGGAUUGAGCAUCA
B5: chrX:47571900:47572933:-|three_prime_utr|ENSG00000008056|control|control|control (ssRNA)
RNA: GGGAGUUCUACAGUCCGACGAUCAAACCUGACUCCUCCUGGCCCUAAAUCCGGUUCUCACAUGUGGAAUCCCCAAGUCCUUUUAGAACCCCACUCGUGGUCACUUCAGGAUCUACUUCUGUUUUAGAACCUCCACAUUCCUGACAACAGAGGAUUGAGCAUCA
B6: chr19:18196783:18197469:-|three_prime_utr|ENSG00000105649|control|control|control (ssRNA)
RNA: GGGAGUUCUACAGUCCGACGAUCACUACCCGGGCCUGACCCGGCCCCUACCAGCCACGGGCACAAGACCCCUGCUCCUGACUUAGCCCGUCACCCUUAUUUAUUAUUGUAGCUAUUUAUUUAUUUAUUGAAGAUGUCCCCCAGCAACAGAGGAUUGAGCAUCA
B7: chr1:161190761:161190881:-|3pUTR|ENSG00000158859|msi1|total|mutant (ssRNA)
RNA: GGGAGUUCUACAGUCCGACGAUCUGCGGGUCACAGGAGGGAGGGGGAAGGCAGGGAGGGCCUGGGCCCCAGUUGUAUUUAUUCCGUAUUUAUUCACUUUUAUUCCGCACCAGGGAAGGGGACAAGGACCCGGGUCCUGGGGAACAACAGAGGAUUGAGCAUCA
B8: chr4:87473334:87473774:-|three_prime_utr|ENSG00000152583|control|control|control (ssRNA)
RNA: GGGAGUUCUACAGUCCGACGAUCCUUUCCAGCAUCCUCCUCUGUUCUAACCACUUCAGAAAUAUAUGCAGCUGUGAUACUUGUAGAUUUAUAUUUAGCAAAAUGUUAGCAUGUAUGACAAGACAAUGAGAGUAAUUGCUUGACCAACAGAGGAUUGAGCAUCA
B9: chr5:180576808:180576909:+|3pUTR|ENSG00000113300|unk|total|mutant (ssRNA)
RNA: GGGAGUUCUACAGUCCGACGAUCUAUUUUCCGUGUCCUAAAUAAUUUUCAAUAAUCUAUAAUCCCUAAAAUGCAAUAAAAACCCGUAUGUUUUCACGGUGUAUAUUUUUUUUCAAAAAUUCUGUAACAAAUAUAUUUAAUGUGCAACAGAGGAUUGAGCAUCA
B10: chr7:80742902:80743013:-|3pUTR|ENSG00000075223|msi1_unk|total|mutant (ssRNA)
RNA: GGGAGUUCUACAGUCCGACGAUCUCAGAGUCACAGUUCCCUUUAUUUCACAUAAGCCCAAACUGACCGACAGUAACGGUGUUCCGUUUUAUACUAUAUUUGUGCUAUUUAAUUCUUUCUAUUUUCACAAUUAUUAAAUUGUGUCAACAGAGGAUUGAGCAUCA
B11: chr15:93024873:93024975:+|3pUTR|ENSG00000173575|unk|total|mutant (ssRNA)
RNA: GGGAGUUCUACAGUCCGACGAUCGGUCCAGCUCUGAUUCGGGUCACCACUCCUGCACUUUGGCACCCCAUCCCAUUCCAGCCCCGUUCUGGCCUCCCACUUUGACGGGCACUUGGAGGAGGAGCUGACUGUGUGUGUACCAGCCAACAGAGGAUUGAGCAUCA
B12: chr1:161190761:161190881:-|3pUTR|ENSG00000158859|msi1|FALSE|unique (ssRNA)
RNA: B7 RNA with C83U, C84A, C104U, C105A, C129U, C130A
B13: chr19:39539560:39539696:-|CDS|ENSG00000176396|unk|FALSE|unique (ssRNA)
RNA: GGGAGUUCUACAGUCCGACGAUCCGGGAACGGAGGCCUGGCUGCGUUGCCCUAUCUCCGUCUCCGCCACCCACUUAGCGUUUUAGGCAUCAAUUACCAGCAGUUUCUCCGCCACUAUCUGGAAAAUUACCCGAUUGCUCCCGGCAACAGAGGAUUGAGCAUCA
B14: chr5:180576808:180576909:+|3pUTR|ENSG00000113300|unk|FALSE|unique (ssRNA)
RNA: B9 RNA with C83U, C84A
B15: ENSG00000181035:stop:overlap|stop_codon|ENSG00000181035|stop_codon|NA|stop_codon (ssRNA)
RNA: GGGAGUUCUACAGUCCGACGAUCUGGGCAUCAGCUUCACCACCUUCGACCUCAUGCAGAUCCUGCUGCGGCACCUGCAGAGCUAGGGGACCCUGAGCUGCUCUCAGGACGGUGGACCGGUGACCCCUUUGUAUUCUGGGCCCACAACAGAGGAUUGAGCAUCA
B16: chr7:20412070:20412171:+|3pUTR|ENSG00000105855|msi1|total|mutant (ssRNA)
RNA: GGGAGUUCUACAGUCCGACGAUCCUUUUUUUUUAUAAUAAACUUCCAAGAUUUGCUGUCUUCCAGCACUUGAGUUAAAGUACCCGAUACUGCAUUUUGAUGAAGACUAACCCCAUCUCAUAUUCUACCCUAAAGAGAACUGAACAACAGAGGAUUGAGCAUCA
B17: chr8:37861146:37861251:-|3pUTR|ENSG00000156675|unk|FALSE|unique (ssRNA)
RNA: GGGAGUUCUACAGUCCGACGAUCCUGUGCAGAGCAAGAAGAUGAUACUUAUUUUUGAAUUUGUAUUUUUAAAACUAGAUUUAUAGACUUUUUUUUUUUUUAACUAGGGCACUUGCUUCCUUCUUAGCUAAAAGCACCAGCUGACAACAGAGGAUUGAGCAUCA
B18: chr1:203709306:203709407:+|CDS|ENSG00000058668|msi1|total|mutant (ssRNA)
RNA: GGGAGUUCUACAGUCCGACGAUCUCCAGAGAAGGAGGGAGGCCUGCCUCGGCAGGUGGGCAACAAGACCGAGUGUGCUCUGCCCGGCUUUGUCACAGAUCUGAAGCAGGAUUAUCAGGCUGUGCGUAAUGAAGUGCCCGAGGACAACAGAGGAUUGAGCAUCA
B19: chr1:225789428:225789553:+|3pUTR|ENSG00000143742|unk|FALSE|unique (ssRNA)
RNA: GGGAGUUCUACAGUCCGACGAUCUUAGAGAAAGUGUUGGGACAGAAAGUACUUUAUGUAACUAAGUGGGCUGUUCAGAAGCUUAGAGGUCAUUUUUUGUAAUUUUCUUUUUAAUUACUUUAGAGAGCUAGGGAUGCAAAUGUUCAACAGAGGAUUGAGCAUCA
B20: chr22:27980698:27980799:-|3pUTR|ENSG00000100154|unk|total|mutant (ssRNA)
RNA: GGGAGUUCUACAGUCCGACGAUCUAACCAUUAAUUUAUUUUAUAAAGAAAGGAAAUGCUGAAAGUCGUAUCCGUACUGAGUUCCGUUGGAGAAUUCCGAUAAGUAAGUAUCUUUCCGGUAAUUCUAAAAUUAAAAUCCUACCCCAACAGAGGAUUGAGCAUCA
B21: ENSG00000124766:be:win_3501|3pUTR|ENSG00000124766|bound_else_gene|NA|bound_elsewhere_windowed (ssRNA)
RNA: GGGAGUUCUACAGUCCGACGAUCAACUUGUAAACCACAUCUUUUUUGCACUUUUUUUAUAAGCAAAAACGUGCCGUUUAAACCACUGGAUCUAUCUAAAUGCCGAUUUGAGUUCGCGACACUAUGUACUGCGUUUUUCAUUCUCAACAGAGGAUUGAGCAUCA
B22: chr10:60791946:60792061:+|CDS|ENSG00000170312|unk|FALSE|unique (ssRNA)
RNA: GGGAGUUCUACAGUCCGACGAUCGUCAGCUCGUUACUCAACUCCAGUUGACAUUUGGAGUAUAGGCACCAUAUUUGCUGAACUAGCAACUAAGAAACCACUUUUCCAUGGGGAUUCAGAAAUUGAUCAACUCUUCAGGAUUUUCAACAGAGGAUUGAGCAUCA

The binders below were run against T1, UNK ZnF1-6 (called full-length) (assay: nsRBNS (natural sequence RNA bind-n-seq); RBNS binding buffer (assumed for nsRBNS): 25 mM Tris pH 7.5, 150 mM KCl, 3 mM MgCl2, 0.01% Triton X-100, 500 ug/ml BSA, 20 U/ml SUPERase-In, 4 C; UNK is unkempt and MSI1 is Musashi-1; names of the RNAs are library labels; protein concentration not given here; high values mean tight binding).
B1 was tested, and the binding signal was 1.95 enrichment R.
Binder B2 has a binding signal of 1.26 enrichment R.
B3 gave a binding signal of 0.507 enrichment R.
With B4 the binding signal was 1.04 enrichment R.
For B5, the binding signal was 0.975 enrichment R.
B6 gave a binding signal of 66 enrichment R.
With B7 the binding signal was 2.05 enrichment R.
For B8, the binding signal was 2.1 enrichment R.
B9 was tested, and the binding signal was 10.6 enrichment R.
Work on B10 yielded a binding signal of 1.71 enrichment R.
Binder B11 has a binding signal of 4.11 enrichment R.
Binder B12 has a binding signal of 32.9 enrichment R.
B13 showed a binding signal of 1.3 enrichment R.
Binder B14 has a binding signal of 20.9 enrichment R.
In the case of B15, the binding signal is reported as 1.2 enrichment R.
In the case of B16, the binding signal is reported as 0.911 enrichment R.
B17 showed a binding signal of 53.1 enrichment R.
For B18, the binding signal was 0.691 enrichment R.
B19 gave a binding signal of 1.53 enrichment R.
B20 gave a binding signal of 0.76 enrichment R.
Work on B21 yielded a binding signal of 0.497 enrichment R.
For B22, the binding signal was 0.452 enrichment R.
